In assay [1] the target is human Peroxisome Proliferator-activated Receptor alpha (PPARa), PPARA (gene 5465) (UniProt Q07869). Nature of the assay: ATG_PPARa_TRANS: Attagene TRANS-FACTORIAL HepG2 Assay for human Peroxisome Proliferator-activated Receptor alpha (PPARa) (AID 2283001). In outline: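 Transient HepG2 transfection, GAL4-UAS reporters, NR-Gal4 chimeras; 24 h compound exposure. Readout: reporter transcripts by RT-PCR, 6-FAM primer extension, HpaI digest, capillary electrophoresis. Positive direction vs DMSO baseline.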

Read-out in assay [2]: Intercellular Adhesion Molecule 1 (ICAM1), ICAM1 (gene 3383)
As to the kind of experiment: BSK_3C_ICAM1: BioMAP Diversity Plus: 3C Assay for Intercellular Adhesion Molecule 1 (ICAM1) Biomarker Activity (AID 2283003; active = hit-call score of the fitted dose curve at least 0.9, where 1 is the maximum; inactive = score below 0.9). Particulars: primary human endothelial cells (HUVEC); actives raise or lower the signal. The gist of the method: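 Using DMSO as baseline, bidirectional curve fitting was applied to ICAM-1 ELISA signals from HUVEC in the 3C system, measured 24 h after compound addition.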

Assay [3] has as its target human Retinoic Acid Receptor beta (RARb), RARB (gene 5915) (UniProt P10826). As to the kind of experiment: ATG_RARb_TRANS: Attagene TRANS-FACTORIAL HepG2 Assay for human Retinoic Acid Receptor beta (AID 2283004). The gist of the method: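 Transient transfection of HepG2 with multiple reporter units → chemical dosing, 24 h → total RNA isolation → RT with oligo(dT) → reporter-specific PCR, 6-FAM primer extension, HpaI digest → capillary electrophoresis. Positive direction vs DMSO control.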

The target in assay [4] is Retinoic acid receptor alpha (Homo sapiens) (UniProt P10276). Nature of the assay: ATG_RARa_TRANS: Attagene TRANS-FACTORIAL HepG2 Assay for human Retinoic Acid Receptor alpha (RARa) (AID 2283005). The gist of the method:
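HepG2 transiently transfected with multiplex GAL4-UAS reporter units including a human RARa–GAL4 chimera; 24 h compound exposure. Reporter mRNA quantified by RT-PCR, 6-FAM labeling and capillary electrophoresis; gain of signal versus DMSO.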

Assay [5] can be described thus: BSK_3C_Proliferation: Cell Proliferation Assessment in the BioMAP Diversity Plus: 3C Assay (AID 2283006; active = hit-call score of the fitted dose curve at least 0.9, where 1 is the maximum; inactive = score below 0.9;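 for AC50: potency may reflect either rise or fall in cell number versus DMSO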). Particulars: primary human endothelial cells (HUVEC). In outline:
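Measured here: sulforhodamine B (0.1%) staining of TCA-fixed sub-confluent umbilical vein endothelial cultures 48 h post-dosing, absorbance 560 nm. DMSO served as negative control and baseline; both signal gain and loss were modelled.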

Assay [6] has as its target Peroxisome proliferator-activated receptor gamma (Homo sapiens) (UniProt P37231). As to the kind of experiment: ATG_PPARg_TRANS: Attagene TRANS-FACTORIAL HepG2 Assay for human Peroxisome Proliferator-activated Receptor-gamma (PPARg) (AID 2283007). The gist of the method: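 After 24 h of chemical exposure, transfected HepG2 cells carrying PPARγ-Gal4 chimera reporter constructs are lysed for RNA. Reporter transcripts are measured by RT-PCR and capillary electrophoresis with fluorescent labelling, and gain of signal is fitted versus DMSO.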

In assay [7] the target is Nuclear receptor subfamily 1 group I member 2 (Homo sapiens) (UniProt O75469). As to the kind of experiment: ATG_PXR_TRANS: Attagene TRANS-FACTORIAL HepG2 Assay for human Pregnane X Receptor (PXR) (AID 2283008). In outline:
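Transactivation by exogenous PXR–GAL4 fusion measured as reporter transcript induction after 24 h compound treatment of transfected human HepG2 cells. Read-out via RT-PCR and capillary electrophoresis of labelled fragments, fitted upward relative to DMSO.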

Assay [8] concerns the target Retinoic acid receptor RXR-alpha (Homo sapiens) (UniProt P19793). Nature of the assay: ATG_RXRa_TRANS: Attagene TRANS-FACTORIAL HepG2 Assay for human Retinoid X Receptor alpha (RXRa) (AID 2283012). The gist of the method: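 Chimeric NR-GAL4 trans-activation in HepG2, 24 h treatment; reporter transcripts quantified by fluorescence on capillary electrophoresis, analysed for upward change from DMSO.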

The target of assay [9] is human Retinoid X Receptor beta (RXRb), RXRB (gene 6257) (UniProt P28702). As to the kind of experiment: ATG_RXRb_TRANS: Attagene TRANS-FACTORIAL HepG2 Assay for human Retinoid X Receptor beta (RXRb) (AID 2283013). In outline: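 After a 24 h incubation with test chemical, transfected HepG2 cells carrying NR-Gal4 fusions and GAL4-UAS reporter transcription units yield RNA whose reporter cDNA is FAM-labelled, HpaI-cut and sized by capillary electrophoresis; increases over DMSO are scored.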

Read-out in assay [10]: E-selectin (Homo sapiens) (UniProt P16581)
As to the kind of experiment: BSK_3C_Eselectin: BioMAP Diversity Plus: 3C Assay for Eselectin Biomarker Activity (AID 2283015; active = hit-call score of the fitted dose curve at least 0.9, where 1 is the maximum; inactive = score below 0.9). Particulars: primary human endothelial cells (HUVEC); actives raise or lower the signal. The gist of the method:
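ELISA read-out of E-selectin on endothelial monolayers after 24 h chemical treatment. Human umbilical vein primary cells served as the system, with DMSO defining baseline activity for bidirectional fitting.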

Read-out in assay [11]: Interleukin-1 alpha (IL1a), IL1A (gene 3552)
As to the kind of experiment: BSK_BE3C_IL1a: BioMAP Diversity Plus: BE3C Assay for Interleukin-1 alpha (IL1a) Biomarker Activity (AID 2283016; active = hit-call score of the fitted dose curve at least 0.9, where 1 is the maximum; inactive = score below 0.9). Particulars: primary human bronchial epithelial cells; actives raise or lower the signal. In outline: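 Measured in human lung primary bronchial epithelial cells: IL-1a by ELISA at 24 h after dosing, with bidirectional fitting against DMSO.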

Read-out in assay [12]: Monocyte Chemoattractant Protein-1 (MCP1), CCL2 (gene 6347)
As to the kind of experiment: BSK_3C_MCP1: BioMAP Diversity Plus: 3C Assay for Monocyte Chemoattractant Protein-1 (MCP1) Biomarker Activity (AID 2283017; active = hit-call score of the fitted dose curve at least 0.9, where 1 is the maximum; inactive = score below 0.9). The settings on record: primary human endothelial cells (HUVEC); actives raise or lower the signal. In outline: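 ELISA read-out of MCP-1 from human umbilical vein endothelial cell cultures harvested 24 h post-dosing. Gain or loss of signal was fitted relative to DMSO.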

Read-out in assay [13]: Monocyte Chemoattractant Protein-1 (MCP1), CCL2 (gene 6347)
Nature of the assay: BSK_4H_MCP1: BioMAP Diversity Plus: 4H Assay for Monocyte Chemoattractant Protein-1 (MCP1) Biomarker Activity (AID 2283018; active = hit-call score of the fitted dose curve at least 0.9, where 1 is the maximum; inactive = score below 0.9). Particulars: primary human endothelial cells (HUVEC); actives raise or lower the signal. In outline:
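Primary human umbilical vein endothelium is exposed to chemical for 24 h before MCP-1 is assayed by ELISA. Concentration-response fitted bidirectionally relative to DMSO.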

Read-out in assay [14]: Human Leukocyte Antigen - DR isotype (HLADR), HLA-DRA (gene 3122)
Nature of the assay: BSK_3C_HLADR: BioMAP Diversity Plus: 3C Assay for Human Leukocyte Antigen - DR isotype (HLADR) Biomarker Activity (AID 2283019; active = hit-call score of the fitted dose curve at least 0.9, where 1 is the maximum; inactive = score below 0.9). The settings on record: primary human endothelial cells (HUVEC); actives raise or lower the signal. The gist of the method:
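ELISA readout of surface HLA-DR on human umbilical vein endothelium, taken 24 h after chemical treatment. Gain- and loss-of-signal were both fitted relative to DMSO.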

Read-out in assay [15]: Monokine induced gamma interferon (MIG), CXCL9 (gene 4283)
Nature of the assay: BSK_3C_MIG: BioMAP Diversity Plus: 3C Assay for Monokine induced gamma interferon (MIG) Biomarker Activity (AID 2283021; active = hit-call score of the fitted dose curve at least 0.9, where 1 is the maximum; inactive = score below 0.9;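 for AC50: MIG protein level measured by immunoassay in the treated endothelial cultures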). Particulars: primary human endothelial cells (HUVEC); actives raise or lower the signal. In outline:
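ELISA-measured MIG in dosed HUVEC 3C cultures at 24 h, analysed by bidirectional fitting with DMSO defining baseline activity.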

The target in assay [16] is human Peroxisome Proliferator-activated Receptor delta (PPARd), PPARD (gene 5467) (UniProt Q03181). As to the kind of experiment: ATG_PPARd_TRANS: Attagene TRANS-FACTORIAL HepG2 Assay for human Peroxisome Proliferator-activated Receptor delta (PPARd) (AID 2283002). The gist of the method:
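Fluorescence from capillary electrophoresis of labelled RT-PCR reporter fragments gives the signal; DMSO sets baseline. Cells: HepG2 transiently carrying GAL4-UAS reporter units plus chimeric nuclear receptor-Gal4 proteins, exposed to chemicals for 24 h.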

The target of assay [17] is human Thyroid Receptor alpha (THRa1), THRA (gene 7067) (UniProt P10827). Nature of the assay: ATG_THRa1_TRANS: Attagene TRANS-FACTORIAL HepG2 Assay for human Thyroid Receptor alpha (THRa1) (AID 2283014). In outline: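 Reporter transcript induction, read by capillary electrophoresis of 6-FAM-labelled RT-PCR products, reflects activity of a transfected THRa1-Gal4 fusion in HepG2 liver cells. Cells were dosed for 24 h; activity was fitted in the positive direction against DMSO.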

Assay [18] addresses human Vitamin D Receptor (VDR), VDR (gene 7421) (UniProt P11473). As to the kind of experiment: ATG_VDR_TRANS: Attagene TRANS-FACTORIAL HepG2 Assay for human Vitamin D Receptor (VDR) (AID 2283022). In outline: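 Steps: transfect HepG2 with GAL4-UAS-driven reporter constructs; dose compounds 24 h; isolate RNA, reverse-transcribe, PCR-amplify with 6-FAM-labelled primer extension and HpaI digestion; quantify fragments by capillary electrophoresis relative to DMSO.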

In assay [19] the target is human RAR-related Orphan Receptor beta (RORb), RORB (gene 6096) (UniProt Q92753). As to the kind of experiment: ATG_RORb_TRANS: Attagene TRANS-FACTORIAL HepG2 Assay for human RAR-related Orphan Receptor beta (RORb) (AID 2283010). In outline:
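Multiplexed transcription-factor reporter assay: HepG2 cells transiently carrying NR-Gal4/GAL4-UAS constructs, 24 h treatment, mRNA quantified by RT-PCR plus capillary electrophoresis fluorescence; activity scored as induction over DMSO.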

Read-out in assay [20]: Interleukin-8 (IL8), CXCL8 (gene 3576)
As to the kind of experiment: BSK_3C_IL8: BioMAP Diversity Plus: 3C Assay for Interleukin-8 (IL8) Biomarker Activity (AID 2283020; active = hit-call score of the fitted dose curve at least 0.9, where 1 is the maximum; inactive = score below 0.9). The settings on record: primary human endothelial cells (HUVEC); actives raise or lower the signal. The gist of the method: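 Using DMSO-treated wells as the baseline, bidirectional curve fitting was applied to ELISA-measured IL-8 from human umbilical vein endothelial cultures sampled 24 h after compound addition.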

Inconclusive results are not listed. Active and inactive are the calls of the source. Rule for the calls, unless noted: active = hit-call score of the fitted dose curve at least 0.9, where 1 is the maximum; inconclusive = response in the unintended direction; inactive = score below 0.9.

Chain of Peroxisome proliferator-activated receptor gamma (Homo sapiens) (P37231 whole entry, looked up, the tested form may be a part): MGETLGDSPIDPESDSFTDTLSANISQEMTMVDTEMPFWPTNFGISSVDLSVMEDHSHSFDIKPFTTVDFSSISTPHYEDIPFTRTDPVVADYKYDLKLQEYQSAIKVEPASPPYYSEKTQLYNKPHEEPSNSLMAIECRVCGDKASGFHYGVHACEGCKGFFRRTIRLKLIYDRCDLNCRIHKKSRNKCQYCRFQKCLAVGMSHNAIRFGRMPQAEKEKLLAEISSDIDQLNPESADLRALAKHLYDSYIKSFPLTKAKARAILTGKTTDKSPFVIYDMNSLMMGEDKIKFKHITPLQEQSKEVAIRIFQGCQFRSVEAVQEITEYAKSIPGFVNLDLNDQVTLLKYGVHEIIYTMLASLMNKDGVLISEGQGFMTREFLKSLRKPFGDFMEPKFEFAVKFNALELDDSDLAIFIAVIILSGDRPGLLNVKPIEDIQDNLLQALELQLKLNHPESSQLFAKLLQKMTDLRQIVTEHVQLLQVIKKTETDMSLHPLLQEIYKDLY
Chain of human Vitamin D Receptor (VDR), VDR (gene 7421) (P11473 whole entry, looked up, the tested form may be a part): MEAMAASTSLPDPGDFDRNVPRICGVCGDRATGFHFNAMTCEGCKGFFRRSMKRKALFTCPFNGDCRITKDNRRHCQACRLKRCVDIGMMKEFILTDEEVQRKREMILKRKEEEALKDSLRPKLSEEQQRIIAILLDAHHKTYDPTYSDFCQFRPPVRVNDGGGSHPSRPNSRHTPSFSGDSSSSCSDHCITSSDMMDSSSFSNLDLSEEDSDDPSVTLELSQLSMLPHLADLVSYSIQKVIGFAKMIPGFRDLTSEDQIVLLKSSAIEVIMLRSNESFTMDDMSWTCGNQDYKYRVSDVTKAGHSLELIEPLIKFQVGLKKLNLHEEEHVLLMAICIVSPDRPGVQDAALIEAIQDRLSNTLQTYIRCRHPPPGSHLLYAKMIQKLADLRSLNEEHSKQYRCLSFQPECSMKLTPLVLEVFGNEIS
Chain of Retinoic acid receptor RXR-alpha (Homo sapiens) (P19793 whole entry, looked up, the tested form may be a part): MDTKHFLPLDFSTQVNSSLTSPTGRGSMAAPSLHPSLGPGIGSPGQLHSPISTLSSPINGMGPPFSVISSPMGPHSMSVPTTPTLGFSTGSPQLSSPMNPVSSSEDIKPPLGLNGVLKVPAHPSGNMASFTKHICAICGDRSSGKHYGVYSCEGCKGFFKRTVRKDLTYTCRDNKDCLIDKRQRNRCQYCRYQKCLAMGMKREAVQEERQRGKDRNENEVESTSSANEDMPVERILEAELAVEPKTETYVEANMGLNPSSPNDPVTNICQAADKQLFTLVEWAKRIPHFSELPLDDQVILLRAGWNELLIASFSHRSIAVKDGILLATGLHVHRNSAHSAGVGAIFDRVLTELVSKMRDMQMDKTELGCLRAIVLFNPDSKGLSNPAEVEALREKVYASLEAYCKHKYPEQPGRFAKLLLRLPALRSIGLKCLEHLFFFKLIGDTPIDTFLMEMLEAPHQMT
Chain of E-selectin (Homo sapiens) (P16581 whole entry, looked up): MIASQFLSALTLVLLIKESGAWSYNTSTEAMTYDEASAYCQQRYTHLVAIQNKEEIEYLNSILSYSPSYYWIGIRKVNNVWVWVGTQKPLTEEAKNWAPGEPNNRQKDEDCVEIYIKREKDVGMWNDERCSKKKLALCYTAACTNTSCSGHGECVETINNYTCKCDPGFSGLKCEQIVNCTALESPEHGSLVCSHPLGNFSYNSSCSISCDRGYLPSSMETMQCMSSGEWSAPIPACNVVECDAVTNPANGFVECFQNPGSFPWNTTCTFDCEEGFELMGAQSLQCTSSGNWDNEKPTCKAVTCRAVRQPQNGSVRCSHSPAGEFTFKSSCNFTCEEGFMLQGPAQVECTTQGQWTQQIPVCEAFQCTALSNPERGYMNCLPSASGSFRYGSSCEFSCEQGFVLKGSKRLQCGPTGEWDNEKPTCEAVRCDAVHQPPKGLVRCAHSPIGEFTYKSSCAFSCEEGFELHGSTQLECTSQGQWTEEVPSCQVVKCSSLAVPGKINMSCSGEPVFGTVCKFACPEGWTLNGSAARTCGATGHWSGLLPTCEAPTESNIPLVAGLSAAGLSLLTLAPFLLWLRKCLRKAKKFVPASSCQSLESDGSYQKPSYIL
Chain of human Thyroid Receptor alpha (THRa1), THRA (gene 7067) (P10827 whole entry, looked up, the tested form may be a part): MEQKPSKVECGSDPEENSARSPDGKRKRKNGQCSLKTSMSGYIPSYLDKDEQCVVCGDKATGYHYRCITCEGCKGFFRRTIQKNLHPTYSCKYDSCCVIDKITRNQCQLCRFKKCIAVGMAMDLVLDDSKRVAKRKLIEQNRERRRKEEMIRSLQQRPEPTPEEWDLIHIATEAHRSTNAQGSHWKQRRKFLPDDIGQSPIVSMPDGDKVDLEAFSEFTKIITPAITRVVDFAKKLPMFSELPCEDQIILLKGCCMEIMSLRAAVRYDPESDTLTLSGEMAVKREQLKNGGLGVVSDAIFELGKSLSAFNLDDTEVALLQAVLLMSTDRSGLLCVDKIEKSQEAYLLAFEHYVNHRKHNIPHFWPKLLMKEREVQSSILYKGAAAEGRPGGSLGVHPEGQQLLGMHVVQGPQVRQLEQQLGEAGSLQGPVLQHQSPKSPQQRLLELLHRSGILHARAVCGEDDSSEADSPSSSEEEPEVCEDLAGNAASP
Chain of human Retinoid X Receptor beta (RXRb), RXRB (gene 6257) (P28702 whole entry, looked up, the tested form may be a part): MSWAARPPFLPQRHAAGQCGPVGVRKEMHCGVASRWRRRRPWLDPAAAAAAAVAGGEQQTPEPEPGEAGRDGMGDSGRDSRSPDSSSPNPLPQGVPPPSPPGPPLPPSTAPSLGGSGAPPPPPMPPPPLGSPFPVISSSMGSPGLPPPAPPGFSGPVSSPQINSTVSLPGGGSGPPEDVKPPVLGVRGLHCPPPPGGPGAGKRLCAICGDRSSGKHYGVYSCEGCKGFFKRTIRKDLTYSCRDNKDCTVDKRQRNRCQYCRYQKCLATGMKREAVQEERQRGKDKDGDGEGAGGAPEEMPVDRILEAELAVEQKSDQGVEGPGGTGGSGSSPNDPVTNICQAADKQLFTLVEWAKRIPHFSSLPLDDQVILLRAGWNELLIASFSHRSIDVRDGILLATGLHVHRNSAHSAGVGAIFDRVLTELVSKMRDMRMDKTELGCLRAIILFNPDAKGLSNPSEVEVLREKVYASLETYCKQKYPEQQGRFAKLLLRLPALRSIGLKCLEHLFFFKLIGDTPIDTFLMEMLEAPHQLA
Chain of human Retinoic Acid Receptor beta (RARb), RARB (gene 5915) (P10826 whole entry, looked up): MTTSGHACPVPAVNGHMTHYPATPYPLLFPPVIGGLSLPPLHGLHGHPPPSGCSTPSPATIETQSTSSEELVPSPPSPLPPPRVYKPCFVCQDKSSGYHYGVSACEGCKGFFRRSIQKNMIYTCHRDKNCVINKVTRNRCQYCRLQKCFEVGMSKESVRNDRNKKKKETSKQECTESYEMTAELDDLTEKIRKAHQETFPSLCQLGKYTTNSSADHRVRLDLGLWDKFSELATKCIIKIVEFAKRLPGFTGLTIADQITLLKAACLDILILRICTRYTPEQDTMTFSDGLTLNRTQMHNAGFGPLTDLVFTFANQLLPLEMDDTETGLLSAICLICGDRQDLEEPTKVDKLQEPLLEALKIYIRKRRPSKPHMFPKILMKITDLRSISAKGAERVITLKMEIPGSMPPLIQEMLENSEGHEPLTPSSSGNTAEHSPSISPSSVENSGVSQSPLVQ
Chain of human Peroxisome Proliferator-activated Receptor alpha (PPARa), PPARA (gene 5465) (Q07869 whole entry, looked up, the tested form may be a part): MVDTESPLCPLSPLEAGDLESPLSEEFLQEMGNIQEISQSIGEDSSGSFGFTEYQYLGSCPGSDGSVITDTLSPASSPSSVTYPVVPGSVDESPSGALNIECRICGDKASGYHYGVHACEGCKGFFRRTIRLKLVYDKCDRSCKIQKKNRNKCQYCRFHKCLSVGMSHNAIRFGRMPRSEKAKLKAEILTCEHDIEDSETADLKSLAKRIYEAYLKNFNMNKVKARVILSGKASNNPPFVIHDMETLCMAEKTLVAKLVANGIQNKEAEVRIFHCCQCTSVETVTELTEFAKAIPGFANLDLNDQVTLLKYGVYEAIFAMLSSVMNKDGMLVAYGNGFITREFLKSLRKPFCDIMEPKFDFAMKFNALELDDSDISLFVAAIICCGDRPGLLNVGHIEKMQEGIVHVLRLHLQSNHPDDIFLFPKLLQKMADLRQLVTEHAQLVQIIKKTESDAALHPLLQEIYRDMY
Chain of Retinoic acid receptor alpha (Homo sapiens) (P10276 whole entry, looked up, the tested form may be a part): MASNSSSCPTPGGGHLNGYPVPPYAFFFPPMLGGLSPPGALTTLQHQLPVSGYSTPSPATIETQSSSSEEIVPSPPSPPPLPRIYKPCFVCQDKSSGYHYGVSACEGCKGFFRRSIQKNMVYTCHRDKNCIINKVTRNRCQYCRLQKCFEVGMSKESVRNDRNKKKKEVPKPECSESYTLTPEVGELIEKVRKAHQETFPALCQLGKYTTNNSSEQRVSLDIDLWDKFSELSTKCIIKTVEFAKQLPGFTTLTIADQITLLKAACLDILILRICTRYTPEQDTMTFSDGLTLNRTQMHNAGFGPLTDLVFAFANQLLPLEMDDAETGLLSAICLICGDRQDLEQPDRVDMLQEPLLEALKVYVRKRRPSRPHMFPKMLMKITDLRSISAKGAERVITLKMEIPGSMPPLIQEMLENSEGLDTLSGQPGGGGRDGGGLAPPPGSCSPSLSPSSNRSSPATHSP
Chain of Nuclear receptor subfamily 1 group I member 2 (Homo sapiens) (O75469 whole entry, looked up, the tested form may be a part): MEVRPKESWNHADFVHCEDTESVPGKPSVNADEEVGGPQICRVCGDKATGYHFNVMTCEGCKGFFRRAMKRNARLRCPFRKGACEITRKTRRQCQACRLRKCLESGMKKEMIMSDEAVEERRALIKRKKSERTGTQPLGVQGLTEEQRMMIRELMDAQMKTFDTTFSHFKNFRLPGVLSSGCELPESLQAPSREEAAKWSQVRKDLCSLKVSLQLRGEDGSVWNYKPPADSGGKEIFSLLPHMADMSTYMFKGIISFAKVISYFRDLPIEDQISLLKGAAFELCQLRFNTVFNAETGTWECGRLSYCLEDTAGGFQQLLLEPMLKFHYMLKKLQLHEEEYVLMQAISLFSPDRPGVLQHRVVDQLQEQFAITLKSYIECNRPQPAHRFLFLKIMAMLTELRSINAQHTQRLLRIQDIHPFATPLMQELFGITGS

For the compound `CC(C)(C)c1cc(/C=C2\SC(N)=NC2=O)cc(C(C)(C)C)c1O`, the compound was called inactive in assay [1], in assay [3], in assay [4], in assay [8], in assay [9] and in [11]. The concentration at half-maximal activity (AC50) was 31.7 µM (active) in [2]; 13.4 µM (active) in [5]; 6.79 µM (active) in [6]; 4.17 µM (active) in assay [7]; 29.3 µM (active) in assay [10]; 30.6 µM (active) in [12]. The AC50 in [13] is 20 µM (active); in [14], 27.5 µM (active); in assay [15] it was 37.1 µM (active).
Take `CN(C)C(=O)C1(N2CCCCC2)CCN(CC[C@@]2(c3ccc(Cl)c(Cl)c3)CN(C(=O)c3ccccc3)CCO2)CC1`: the compound was called inactive in [1], in assay [16], in [7], in assay [8], in assay [17] and in assay [18]. In addition, the AC50 was 36.8 µM (active) in assay [2]; 6.91 µM (active) in assay [5]; 29.8 µM (active) in assay [10]; 29.2 µM (active) in assay [11]; 22.9 µM (active) in assay [12]; 18.9 µM (active) in [13]. Further, the concentration at half-maximal activity (AC50) in assay [14] is 12.4 µM (active).
As for `O=C1CCC(C2CCCCC2)CC1`, the compound was called inactive in assay [1], in assay [2], in [3], in assay [4], in assay [5] and in [19]. Also, the result in [8], in assay [9], in assay [17], in assay [10], in assay [11] and in [12] was inactive. The result in assay [13], in assay [14], in [20], in assay [15] and in [18] was inactive. Also, the AC50 in assay [6] was 27.6 µM (active) [middle of 4 runs].

For orientation: AC50 means the midpoint of the concentration-response curve, whichever way the signal moves.
